# This is a sample that favours compounds with a hit; in the whole collection about 1.2% have one here.
# CCHFV vOTU inh = CCHFV vOTU protease inhibition; Pep-AMC fluorescence; inhibition, % at 11.5 µM; actives 0.55% (n = 370,000); AID 651958; in the data active = inhibition above about 30%; note: 0% = vehicle wells with enzyme and 100% = no enzyme wells
# Rv3671c inh = inhibits the M. tuberculosis serine protease Rv3671c; actives 0.048% (n = 320,000); P9WHR9; inhibition, % at 5.96 µM; in the data active = inhibition above about 38%;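 note: extracellular domain of Rv3671c used as enzyme; 0% = enzyme with DMSO and 100% = no enzyme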
# Mtb UGM inh = Mtb UDP-galactopyranose mutase inhibition; P9WIQ1; purified UGM, fluorescence polarization probe displacement; inhibition, % at 10 µM; actives 0.06% (n = 320,000); in the data active = inhibition above about 10%, passing the limit was not always enough
# Mtb betalactam = beta-lactam sensitization of Mtb H37Rv; M. tuberculosis H37Rv growth with meropenem, percent inhibition; actives 0.27% (n = 330,000); AID 434955; inhibition, % at 25 µM; call rule not given here;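 note: growth measured after seven days incubation then overnight dye step; 0% = bacteria only wells and 100% = bacteria with antibiotic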
# RecA splice inh = inhibitors of M. tuberculosis RecA intein splicing; P9WHJ3; cell-free RecA intein splicing, fluorescence; inhibition, % (concentration not given with the values); actives 0.75% (n = 290,000); in the data active = inhibition above about 30%;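 note: 0% = vehicle wells and 100% = reference inhibitor control wells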
# Target sequence (P9WHJ3 whole entry, looked up, canonical isoform): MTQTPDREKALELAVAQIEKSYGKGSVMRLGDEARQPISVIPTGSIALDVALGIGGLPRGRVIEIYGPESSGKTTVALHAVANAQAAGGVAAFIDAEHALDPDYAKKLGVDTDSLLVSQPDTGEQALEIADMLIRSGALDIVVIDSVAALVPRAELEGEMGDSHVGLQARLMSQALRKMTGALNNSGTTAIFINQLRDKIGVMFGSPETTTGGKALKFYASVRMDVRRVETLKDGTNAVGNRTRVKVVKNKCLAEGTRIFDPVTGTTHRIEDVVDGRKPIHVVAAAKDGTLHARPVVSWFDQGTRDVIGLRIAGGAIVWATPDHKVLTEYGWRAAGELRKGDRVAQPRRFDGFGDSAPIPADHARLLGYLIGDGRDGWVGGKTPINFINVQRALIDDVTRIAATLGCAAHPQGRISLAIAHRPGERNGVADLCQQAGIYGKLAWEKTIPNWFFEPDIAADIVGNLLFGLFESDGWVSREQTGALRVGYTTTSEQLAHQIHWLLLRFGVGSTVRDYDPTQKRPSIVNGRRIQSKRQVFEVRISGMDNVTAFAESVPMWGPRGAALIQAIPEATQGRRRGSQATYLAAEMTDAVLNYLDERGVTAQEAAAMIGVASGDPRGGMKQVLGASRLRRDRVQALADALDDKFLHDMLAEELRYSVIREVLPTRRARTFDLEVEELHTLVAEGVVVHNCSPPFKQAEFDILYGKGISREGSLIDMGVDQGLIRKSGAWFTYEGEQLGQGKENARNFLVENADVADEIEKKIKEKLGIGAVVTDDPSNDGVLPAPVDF
# An asterisk follows results filed as active; i = inactive; nt = not tested or not shown.
SMILES,CCHFV vOTU inh,Rv3671c inh,Mtb UGM inh,Mtb betalactam,RecA splice inh
COc1ccccc1N1CCN(N=Cc2ccccc2Br)CC1,10,nt,nt,nt,nt
O=[N+]([O-])c1ccc(Oc2cccc(F)c2)c2ccncc12,10,-6,-1,-5,73*
CCOc1ccc(/C(CCC(=O)O)=N/NC(=O)c2cccc(S(=O)(=O)Nc3ccccc3OC)c2)cc1,10,-10,11*,-12,nt
O=S(=O)(Nc1ncccn1)c1ccc(F)cc1,-14,nt,-4,-6,1
CN1/C(=C\C=Nc2ccccc2)C(C)(C)c2ccccc21,7,-44,-3,8,-7
C=C1C(=O)O[C@@H]2C[C@@H](C)[C@@H]3C=CC(=O)[C@@]3(C)[C@@H](OC(=O)CC(=O)O[C@H]3[C@@H]4C(=C)C(=O)O[C@@H]4C[C@@H](C)[C@@H]4C=CC(=O)[C@]43C)[C@H]12,5,-35,4,100,33*
O=C(OCc1c(F)cccc1Cl)c1cc([N+](=O)[O-])ccc1N1CCOCC1,-2,5,0,4,11
COc1ccc(S(=O)(=O)Nc2ccccc2)cc1,-9,2,3,-3,2
CCOc1ccc(-n2c(SCC(=O)c3ccccc3Cl)nnc2-c2ccncc2)cc1,11,nt,nt,nt,nt
O=C(CCl)Nc1c2c(nn1-c1ccccc1)CSC2,6,-1,0,99,35*
CC(=O)C1(C(=O)NCc2ccccc2)CC(c2ccccc2C(F)(F)F)=NO1 (stereo unspecified),-2,nt,nt,nt,nt
CN1C(=O)C(Cc2ccc3c(c2)OCO3)C(=O)N(C)C1=O,nt,-8,0,-5,30*
CCCCNC(=O)C[C@H]1C[C@@]2(C(=O)OC)C(=C[C@H](C(C)(C)C)O[C@@H]2C)N(Cc2ccc3c(c2)OCO3)C1=O,24,nt,nt,nt,nt
CCCOc1ccc(C2C(C#N)=C(N)Oc3nc[nH]c(=O)c32)cc1OC (stereo unspecified),-14,0,3,2,0
COc1ccc(N2CCN(CCCNC(=O)CCc3cccc(Cl)c3)CC2)cc1,5,nt,nt,nt,nt
CCCCNC(=O)C[C@H]1C[C@@]2(C(=O)OC)C(=C[C@H](C3CCCC3)O[C@@H]2C)N(CCc2ccc(OC)c(OC)c2)C1=O,5,nt,nt,nt,nt
O=C(NCCc1c[nH]c2ccccc12)OCc1cn(-c2ccc(F)cc2)nn1,5,nt,nt,nt,nt
O=[N+]([O-])C(/C=C(\Cl)[N+](=O)[O-])=C1N(Cc2ccc(Cl)nc2)CCN1Cc1ccc(Cl)nc1,-6,-1,0,8,61*
CC(C)CNC(=O)c1c(N)n(Cc2ccc3c(c2)OCO3)c2nc3ccccc3nc12,-10,-87,0,-1,55*
Cc1ccc(-c2ccc(/C=C3\SC(N4CCOCC4)=NC3=O)o2)cc1,14,-11,1,47,-26
CN1CCc2nc(SCC(=O)Nc3ccc(F)cc3)c(C#N)cc2C1,nt,-12,1,-1,33*
O=C(NCCc1c[nH]c2ccccc12)OCc1cn(-c2cccc(C(F)(F)F)c2)nn1,5,nt,nt,nt,nt
CCCOc1cc(N)ccc1C(=O)OCCN(CC)CC,-3,-1,-1,-1,nt
CN(Cc1ccc(Cl)cc1)C(=O)CCl,-11,-8,-2,99,63*
COC(=O)[C@]12C[C@H](CC(=O)NCc3cccs3)C(=O)N(Cc3ccco3)C1=C[C@H](C(C)C)O[C@@H]2C1CC1,2,nt,nt,nt,nt
SMILES,CCHFV vOTU inh,Rv3671c inh,Mtb UGM inh,Mtb betalactam,RecA splice inh
COC(=O)C1CN(Cc2ccc(C)cc2)CCS(=O)(=O)N1Cc1cn(Cc2ccccc2)nn1 (stereo unspecified),1,nt,nt,nt,nt
O=C(Nc1ccccc1)c1ccc2nc(-c3ccco3)c(-c3ccco3)nc2c1,48*,-4,4,23,19
COC(=O)[C@]12C[C@H](CC(=O)NCc3cccs3)C(=O)N(Cc3ccc(Cl)cc3Cl)C1=C[C@H](C(C)(C)C)O[C@@H]2C,26,nt,nt,nt,nt
NC(=O)c1c(NC(=O)C2COc3ccccc3O2)sc2c1CCN(Cc1ccccc1)C2 (stereo unspecified),-6,-3,19*,15,-26
CC(=O)Nc1cc(OC(C)=O)c2nonc2c1OC(C)=O,101*,-200,0,99,nt
COc1cccc(/C=C/C(=O)c2ccc(NS(=O)(=O)c3ccc(C)cc3)cc2)c1,12,-160,2,9,34*
C[C@@H]1CC=C[C@H]2[C@H]1C(=O)N(Cc1ccccc1)[C@H]2c1ccc(F)c(Br)c1,nt,nt,nt,nt,32*
COC(=O)Cc1cc(=O)n(-c2ccccc2)[nH]1,-7,-32,0,0,50*
CCN1CCN(C2=C(NS(=O)(=O)c3ccc(C)cc3)C(=O)c3ccccc3C2=O)CC1,44*,-26,1,1,3
COC(=O)[C@]12C[C@H](CC(=O)NCCC(C)C)C(=O)N(CCC3=CCCCC3)C1=C[C@H](C(C)C)O[C@@H]2C1CC1,28,nt,nt,nt,nt
CC1CN(c2ccc([N+](=O)[O-])c3cccnc23)CC(C)N1 (stereo unspecified),32*,-2,4,5,3
Cc1[nH]n(-c2ccccc2)c(=O)c1C(c1ccccc1[N+](=O)[O-])C(C#N)C#N (stereo unspecified),3,-28,1,-5,64*
N#Cc1cc([N+](=O)[O-])ccc1NC(=O)COC(=O)CCC1CCCCC1,-3,-9,-2,-7,60*
CCC(=O)N1N=C(c2c(O)n(C)c(=O)n(C)c2=O)CC1c1ccccc1 (stereo unspecified),-12,-7,-2,90,12
CN(C)C(CNC(=O)c1ccc(NS(=O)(=O)c2ccc(F)c(F)c2)cc1)c1ccccc1 (stereo unspecified),-4,-1,-2,5,-9
COc1ccc(N=CC2=C(Nc3ccc(OC)cc3)c3c(C)nn(-c4ccccn4)c3CC2)cc1,nt,-2,14*,100,nt
COC(=O)C1=NN(C(=O)c2cccc(Br)c2)C(O)(c2ccc(Cl)cc2)C1 (stereo unspecified),16,16,0,9,37*
COc1cc(C=Nn2c(-c3ccc(F)cc3)n[nH]c2=S)ccc1OCc1ccccc1,6,nt,nt,nt,nt
COC(=O)[C@H]1C[C@@]2(C#N)c3ccccc3N(C(=O)OC(C)(C)C)[C@H]2N1C(=O)OC(C)(C)C,6,nt,nt,nt,nt
COc1ccccc1N1CCN(C2CCCN(C(=O)CCC(=O)N(C)C)C2)CC1 (stereo unspecified),-8,-9,10*,1,-1
Cc1onc(-c2c(Cl)cccc2Cl)c1C(=O)n1nnc2ccccc21,nt,6,-1,16,37*
O=C(NC(NC(=S)Nc1ccc(Cl)cc1Cl)C(Cl)(Cl)Cl)c1cccc([N+](=O)[O-])c1 (stereo unspecified),-9,-268,-2,74,37*
c1ccc(Sc2ncnc3ccccc23)cc1,3,0,2,1,40*
COc1cccc(C=NNc2nnc(NN=Cc3cccc(OC)c3OC)c3ccccc23)c1OC,2,nt,nt,nt,nt
O=C(CSc1ncnc2c1nnn2Cc1ccccc1F)NCC1CCCO1 (stereo unspecified),-11,-5,2,-5,50*
SMILES,CCHFV vOTU inh,Rv3671c inh,Mtb UGM inh,Mtb betalactam,RecA splice inh
COc1ccc(N2C(=O)CSC23C(=O)N2c4c(cccc43)C(C)=CC2(C)C)cc1 (stereo unspecified),6,-9,-1,1,33*
O=C(O)CC1OCC=C2CN3CCC45c6ccccc6NC4C1C2CC35 (stereo unspecified),-10,-12,0,0,0
Cc1ccc(-n2nnnc2CCl)cc1,-1,nt,nt,nt,46*
O=S(=O)(CC1NCc2ccccc21)NCc1ccc(F)cc1 (stereo unspecified),2,nt,nt,nt,nt
CCOC(=O)CSc1nc2sc3c(c2c(=O)n1C1CCCCC1)CCN(C)C3,-43,-1,1,64,34*
COc1cccc(NC2=C(Cl)C(=O)OC2OC(=O)c2ccco2)c1 (stereo unspecified),-12,15,-2,74,35*
CC(=O)O[C@@H]1C[C@H]2C(C)(C)C(=O)C=C[C@]2(C)[C@H]2CC[C@@]3(C)[C@H](c4ccoc4)OC(=O)[C@H]4O[C@]43[C@@]21C,9,-10,-2,80,42*

# Assay outcomes as filed in PubChem.
